# Experimental data published in the supplement of paper PMC4466140.
# Target: CaNbp2
# Test: SPOT peptide array binding signal intensity (averaged, normalized) (arbitrary units (background-subtracted, floor 0; scale differs between SH3 domains)); higher = stronger binding of the SH3 domain to the peptide
# Outline: (§1)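 SH3 domains from four yeast species were expressed as GST fusions in E. coli BL21(DE3) and purified on glutathione Sepharose. Each was incubated at 10 μg/ml overnight at 4°C in TBS-based blocking buffer on cellulose membranes bearing synthetic 15-mer peptides, in which serines replaced cysteines. Bound protein was detected with anti-GST antibody, an HRP anti-mouse secondary and luminol, then imaged and quantified with Genespotter. The binding signal is the normalized, background-subtracted spot intensity averaged over replicates, in arbitrary units that are not the same from one domain to another.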
row,Binder,SPOT peptide array binding signal intensity
1,RRSKSLPTTPGIRSG,430
2,RKRAPTPPAPSRSEK,797

# Target: CaRvs167
# Test: as above
# Outline: as §1
row,Binder,SPOT peptide array binding signal intensity
1,RRSKSLPTTPGIRSG,15.2
2,RKRAPTPPAPSRSEK,27.8

# Target: CaRvs167-3
# Test: as above
# Outline: as §1
row,Binder,SPOT peptide array binding signal intensity
1,RRSKSLPTTPGIRSG,55.5
2,RKRAPTPPAPSRSEK,20.2

# Target: CaSho1
# Test: as above
# Outline: as §1
row,Binder,SPOT peptide array binding signal intensity
1,RRSKSLPTTPGIRSG,1030
2,RKRAPTPPAPSRSEK,4

# Target: CaSla1-D1-D2
# Test: as above
# Outline: as §1
row,Binder,SPOT peptide array binding signal intensity
1,RRSKSLPTTPGIRSG,2240
2,RKRAPTPPAPSRSEK,1150

# Target: CaSla1-D3
# Test: as above
# Outline: as §1
row,Binder,SPOT peptide array binding signal intensity
1,RRSKSLPTTPGIRSG,≤ 0
2,RKRAPTPPAPSRSEK,≤ 0

# Target: ScAbp1
# Test: as above
# Outline: as §1
row,Binder,SPOT peptide array binding signal intensity
1,RRSKSLPTTPGIRSG,261
2,RKRAPTPPAPSRSEK,187

# Target: ScBbc1
# Test: as above
# Outline: as §1
row,Binder,SPOT peptide array binding signal intensity
1,RRSKSLPTTPGIRSG,19.2
2,RKRAPTPPAPSRSEK,114

# Target: ScBem1-D1
# Test: as above
# Outline: as §1
row,Binder,SPOT peptide array binding signal intensity
1,RRSKSLPTTPGIRSG,54
2,RKRAPTPPAPSRSEK,21.5

# Target: ScBzz1-D1
# Test: as above
# Outline: as §1
row,Binder,SPOT peptide array binding signal intensity
1,RRSKSLPTTPGIRSG,25
2,RKRAPTPPAPSRSEK,128

# Target: ScBzz1-D2
# Test: as above
# Outline: as §1
row,Binder,SPOT peptide array binding signal intensity
1,RRSKSLPTTPGIRSG,27
2,RKRAPTPPAPSRSEK,26

# Target: ScCyk3
# Test: as above
# Outline: as §1
row,Binder,SPOT peptide array binding signal intensity
1,RRSKSLPTTPGIRSG,96
2,RKRAPTPPAPSRSEK,9.5

# Target: ScFus1
# Test: as above
# Outline: as §1
row,Binder,SPOT peptide array binding signal intensity
1,RRSKSLPTTPGIRSG,163
2,RKRAPTPPAPSRSEK,≤ 0

# Target: ScHof1
# Test: as above
# Outline: as §1
row,Binder,SPOT peptide array binding signal intensity
1,RRSKSLPTTPGIRSG,1.25
2,RKRAPTPPAPSRSEK,0.75

# Target: ScHse1
# Test: as above
# Outline: as §1
row,Binder,SPOT peptide array binding signal intensity
1,RRSKSLPTTPGIRSG,1360
2,RKRAPTPPAPSRSEK,762

# Target: ScLsb1
# Test: as above
# Outline: as §1
row,Binder,SPOT peptide array binding signal intensity
1,RRSKSLPTTPGIRSG,77
2,RKRAPTPPAPSRSEK,89.5

# Target: ScLsb2
# Test: as above
# Outline: as §1
row,Binder,SPOT peptide array binding signal intensity
1,RRSKSLPTTPGIRSG,6
2,RKRAPTPPAPSRSEK,6

# Target: ScLsb3
# Test: as above
# Outline: as §1
row,Binder,SPOT peptide array binding signal intensity
1,RRSKSLPTTPGIRSG,444
2,RKRAPTPPAPSRSEK,1010

# Target: ScLsb4
# Test: as above
# Outline: as §1
row,Binder,SPOT peptide array binding signal intensity
1,RRSKSLPTTPGIRSG,21
2,RKRAPTPPAPSRSEK,31.5

# Target: ScMyo3
# Test: as above
# Outline: as §1
row,Binder,SPOT peptide array binding signal intensity
1,RRSKSLPTTPGIRSG,6.5
2,RKRAPTPPAPSRSEK,5

# Target: ScMyo5
# Test: as above
# Outline: as §1
row,Binder,SPOT peptide array binding signal intensity
1,RRSKSLPTTPGIRSG,≤ 0
2,RKRAPTPPAPSRSEK,1.5

# Target: ScNbp2
# Test: as above
# Outline: as §1
row,Binder,SPOT peptide array binding signal intensity
1,RRSKSLPTTPGIRSG,203
2,RKRAPTPPAPSRSEK,2100

# Target: ScPex13
# Test: as above
# Outline: as §1
row,Binder,SPOT peptide array binding signal intensity
1,RRSKSLPTTPGIRSG,23.2
2,RKRAPTPPAPSRSEK,30.5

# Target: ScRvs167
# Test: as above
# Outline: as §1
row,Binder,SPOT peptide array binding signal intensity
1,RRSKSLPTTPGIRSG,18.7
2,RKRAPTPPAPSRSEK,544

# Target: ScSho1
# Test: as above
# Outline: as §1
row,Binder,SPOT peptide array binding signal intensity
1,RRSKSLPTTPGIRSG,5840
2,RKRAPTPPAPSRSEK,172

# Target: ScSla1-D1-D2
# Test: as above
# Outline: as §1
row,Binder,SPOT peptide array binding signal intensity
1,RRSKSLPTTPGIRSG,4460
2,RKRAPTPPAPSRSEK,1970

# Target: ScSla1-D3
# Test: as above
# Outline: as §1
row,Binder,SPOT peptide array binding signal intensity
1,RRSKSLPTTPGIRSG,70.5
2,RKRAPTPPAPSRSEK,46.5

# Target: SpAbp1-D1
# Test: as above
# Outline: as §1
row,Binder,SPOT peptide array binding signal intensity
1,RRSKSLPTTPGIRSG,2040
2,RKRAPTPPAPSRSEK,1150

# Target: SpBbc1
# Test: as above
# Outline: as §1
row,Binder,SPOT peptide array binding signal intensity
1,RRSKSLPTTPGIRSG,6.5
2,RKRAPTPPAPSRSEK,≤ 0

# Target: SpBzz1-D1
# Test: as above
# Outline: as §1
row,Binder,SPOT peptide array binding signal intensity
1,RRSKSLPTTPGIRSG,226
2,RKRAPTPPAPSRSEK,428

# Target: SpBzz1-D2
# Test: as above
# Outline: as §1
row,Binder,SPOT peptide array binding signal intensity
1,RRSKSLPTTPGIRSG,0.5
2,RKRAPTPPAPSRSEK,157

# Target: SpCyk3
# Test: as above
# Outline: as §1
row,Binder,SPOT peptide array binding signal intensity
1,RRSKSLPTTPGIRSG,5
2,RKRAPTPPAPSRSEK,≤ 0

# Target: SpHof1
# Test: as above
# Outline: as §1
row,Binder,SPOT peptide array binding signal intensity
1,RRSKSLPTTPGIRSG,2630
2,RKRAPTPPAPSRSEK,140

# Target: SpHof1-2
# Test: as above
# Outline: as §1
row,Binder,SPOT peptide array binding signal intensity
1,RRSKSLPTTPGIRSG,3020
2,RKRAPTPPAPSRSEK,5.75

# Target: SpHof1-3
# Test: as above
# Outline: as §1
row,Binder,SPOT peptide array binding signal intensity
1,RRSKSLPTTPGIRSG,1440
2,RKRAPTPPAPSRSEK,486

# Target: SpHse1
# Test: as above
# Outline: as §1
row,Binder,SPOT peptide array binding signal intensity
1,RRSKSLPTTPGIRSG,356
2,RKRAPTPPAPSRSEK,123

# Target: SpLsb1
# Test: as above
# Outline: as §1
row,Binder,SPOT peptide array binding signal intensity
1,RRSKSLPTTPGIRSG,0.5
2,RKRAPTPPAPSRSEK,39.2

# Target: SpLsb4
# Test: as above
# Outline: as §1
row,Binder,SPOT peptide array binding signal intensity
1,RRSKSLPTTPGIRSG,574
2,RKRAPTPPAPSRSEK,1110

# Target: SpMyo1
# Test: as above
# Outline: as §1
row,Binder,SPOT peptide array binding signal intensity
1,RRSKSLPTTPGIRSG,15.2
2,RKRAPTPPAPSRSEK,4.5

# Target: SpNbp2
# Test: as above
# Outline: as §1
row,Binder,SPOT peptide array binding signal intensity
1,RRSKSLPTTPGIRSG,506
2,RKRAPTPPAPSRSEK,67.5

# Target: SpPex13
# Test: as above
# Outline: as §1
row,Binder,SPOT peptide array binding signal intensity
1,RRSKSLPTTPGIRSG,8.5
2,RKRAPTPPAPSRSEK,≤ 0

# Target: SpRvs167
# Test: as above
# Outline: as §1
row,Binder,SPOT peptide array binding signal intensity
1,RRSKSLPTTPGIRSG,72.5
2,RKRAPTPPAPSRSEK,450

# Target: SpSla1-D1-D2
# Test: as above
# Outline: as §1
row,Binder,SPOT peptide array binding signal intensity
1,RRSKSLPTTPGIRSG,1620
2,RKRAPTPPAPSRSEK,199

# Target: SpSla1-D3
# Test: as above
# Outline: as §1
row,Binder,SPOT peptide array binding signal intensity
1,RRSKSLPTTPGIRSG,15
2,RKRAPTPPAPSRSEK,≤ 0

# Target: AgAbp1
# Test: as above
# Outline: as §1
row,Binder,SPOT peptide array binding signal intensity
1,RKRAPTPPAPSRSEK,639

# Target: AgBbc1
# Test: as above
# Outline: as §1
row,Binder,SPOT peptide array binding signal intensity
1,RKRAPTPPAPSRSEK,146

# Target: AgBem1-D1
# Test: as above
# Outline: as §1
row,Binder,SPOT peptide array binding signal intensity
1,RKRAPTPPAPSRSEK,112

# Target: AgBzz1-D1
# Test: as above
# Outline: as §1
row,Binder,SPOT peptide array binding signal intensity
1,RKRAPTPPAPSRSEK,128

# Target: AgBzz1-D2
# Test: as above
# Outline: as §1
row,Binder,SPOT peptide array binding signal intensity
1,RKRAPTPPAPSRSEK,98

# Target: AgCyk3
# Test: as above
# Outline: as §1
row,Binder,SPOT peptide array binding signal intensity
1,RKRAPTPPAPSRSEK,2

# Target: AgFus1
# Test: as above
# Outline: as §1
row,Binder,SPOT peptide array binding signal intensity
1,RKRAPTPPAPSRSEK,≤ 0

# Target: AgHof1
# Test: as above
# Outline: as §1
row,Binder,SPOT peptide array binding signal intensity
1,RKRAPTPPAPSRSEK,25

# Target: AgHse1
# Test: as above
# Outline: as §1
row,Binder,SPOT peptide array binding signal intensity
1,RKRAPTPPAPSRSEK,171

# Target: AgLsb1
# Test: as above
# Outline: as §1
row,Binder,SPOT peptide array binding signal intensity
1,RKRAPTPPAPSRSEK,253

# Target: AgLsb4
# Test: as above
# Outline: as §1
row,Binder,SPOT peptide array binding signal intensity
1,RKRAPTPPAPSRSEK,35.5

# Target: AgMyo5
# Test: as above
# Outline: as §1
row,Binder,SPOT peptide array binding signal intensity
1,RKRAPTPPAPSRSEK,0.5

# Target: AgNbp2
# Test: as above
# Outline: as §1
row,Binder,SPOT peptide array binding signal intensity
1,RKRAPTPPAPSRSEK,1300

# Target: AgRvs167
# Test: as above
# Outline: as §1
row,Binder,SPOT peptide array binding signal intensity
1,RKRAPTPPAPSRSEK,4.33

# Target: AgSho1
# Test: as above
# Outline: as §1
row,Binder,SPOT peptide array binding signal intensity
1,RKRAPTPPAPSRSEK,5

# Target: AgSla1-D1-D2
# Test: as above
# Outline: as §1
row,Binder,SPOT peptide array binding signal intensity
1,RKRAPTPPAPSRSEK,167

# Target: AgSla1-D3
# Test: as above
# Outline: as §1
row,Binder,SPOT peptide array binding signal intensity
1,RKRAPTPPAPSRSEK,21.8

# Target: CaAbp1-D1
# Test: as above
# Outline: as §1
row,Binder,SPOT peptide array binding signal intensity
1,RKRAPTPPAPSRSEK,3830

# Target: CaAbp1-D2
# Test: as above
# Outline: as §1
row,Binder,SPOT peptide array binding signal intensity
1,RKRAPTPPAPSRSEK,3240

# Target: CaBbc1
# Test: as above
# Outline: as §1
row,Binder,SPOT peptide array binding signal intensity
1,RKRAPTPPAPSRSEK,426

# Target: CaBem1-D1
# Test: as above
# Outline: as §1
row,Binder,SPOT peptide array binding signal intensity
1,RKRAPTPPAPSRSEK,306

# Target: CaBzz1-D1
# Test: as above
# Outline: as §1
row,Binder,SPOT peptide array binding signal intensity
1,RKRAPTPPAPSRSEK,2860

# Target: CaBzz1-D2
# Test: as above
# Outline: as §1
row,Binder,SPOT peptide array binding signal intensity
1,RKRAPTPPAPSRSEK,3180

# Target: CaCyk3
# Test: as above
# Outline: as §1
row,Binder,SPOT peptide array binding signal intensity
1,RKRAPTPPAPSRSEK,12

# Target: CaFus1
# Test: as above
# Outline: as §1
row,Binder,SPOT peptide array binding signal intensity
1,RKRAPTPPAPSRSEK,106

# Target: CaHof1
# Test: as above
# Outline: as §1
row,Binder,SPOT peptide array binding signal intensity
1,RKRAPTPPAPSRSEK,0.25

# Target: CaHse1
# Test: as above
# Outline: as §1
row,Binder,SPOT peptide array binding signal intensity
1,RKRAPTPPAPSRSEK,3.25

# Target: CaLsb1
# Test: as above
# Outline: as §1
row,Binder,SPOT peptide array binding signal intensity
1,RKRAPTPPAPSRSEK,5.5

# Target: CaLsb4
# Test: as above
# Outline: as §1
row,Binder,SPOT peptide array binding signal intensity
1,RKRAPTPPAPSRSEK,249

# Target: CaMyo5
# Test: as above
# Outline: as §1
row,Binder,SPOT peptide array binding signal intensity
1,RKRAPTPPAPSRSEK,3.5
